What all share (assay): Primary qHTS to identify gynecologic anti-cancer compounds using libraries of approved drugs and bioactive compounds (AID 1345084); also: nearly all actives have a fitted effect of over 55% in size
One test has as its system C33A. To be noted: Gynecologic cancer cell panel viability, ATPlite luminescence, 48 h; series mostly up to 57.5 µM. The method in brief:
(§1)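 Cells, 1,000 per well, plated 16 h, then exposed 48 h at 37 C to compounds. Viability by ATPlite luminescence after 15 min at room temperature.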
A general note: ATP-based viability assays read luminescence as a measure of living cells.

A further test has as its system CAOV3. The following applies: Gynecologic cancer cell panel viability, ATPlite luminescence, 48 h; series mostly up to 57.5 µM. The method in brief:
as §1

The subject of a further test is CASKI. To be noted: Gynecologic cancer cell panel viability, ATPlite luminescence, 48 h; series mostly up to 57.5 µM. The method, boiled down: as §1
The test system of a further test is Es-2. The following applies: Gynecologic cancer cell panel viability, ATPlite luminescence, 48 h; series mostly up to 57.5 µM. The method, boiled down: as §1
The test system of a further test is HeLa. To be noted: Gynecologic cancer cell panel viability, ATPlite luminescence, 48 h; series mostly up to 57.5 µM. The method, boiled down:
as §1

In the next test the test system is Hek293T. The following applies: Gynecologic cancer cell panel viability, ATPlite luminescence, 48 h, control line for the selectivity index; series mostly up to 57.5 µM. The method, boiled down:
as §1

The next test has as its system JEG-3. The following applies: Gynecologic cancer cell panel viability, ATPlite luminescence, 48 h; series mostly up to 57.5 µM. The method, boiled down: as §1
In a further test the test system is OV90. To be noted: Gynecologic cancer cell panel viability, ATPlite luminescence, 48 h; series mostly up to 57.5 µM. The method in brief:
as §1

The test system of the next test is PA-1. The following applies: Gynecologic cancer cell panel viability, ATPlite luminescence, 48 h; series mostly up to 57.5 µM. The method in brief:
as §1

The next test concerns SKOV3. To be noted: Gynecologic cancer cell panel viability, ATPlite luminescence, 48 h; series mostly up to 57.5 µM. The method, boiled down: as §1
In the next test the test system is Tov-21-G. To be noted: Gynecologic cancer cell panel viability, ATPlite luminescence, 48 h; series mostly up to 57.5 µM. The method, boiled down: as §1
Another test relates to Tov112D. To be noted: Gynecologic cancer cell panel viability, ATPlite luminescence, 48 h; series mostly up to 57.5 µM. The method, boiled down:
as §1

Results filed as inconclusive are left out. Values without a mark were called inactive. The source made the active and inactive calls. Calls follow the shape of the dose curve; as a rule, active = well fitted cell-killing curve with a large enough effect; inconclusive = small, poorly fitted or top-dose-only effect, or effect the other way; inactive = flat fitted curve, though single readings scatter.
% is scaled to controls: 0 for no effect and ±100 for the full control effect; potency is read from the fitted curve at half-maximal effect.

With `COC(=O)CCc1cc2ccoc2c(OC)c1O[C@@H]1O[C@H](CO)[C@@H](O)[C@H](O)[C@H]1O`, the Potency entry in the test with C33A, in the test with CAOV3, with CASKI, in the test on Es-2, in the test on HeLa and in the test on Hek293T was “inactive” in each case. Besides, the Potency result with JEG-3, in the test with OV90, with PA-1, in the test on SKOV3, in the test with Tov-21-G and in the test with Tov112D was “inactive” each time.
Regarding `C/C=C/C=C/C=C/C(=O)OC1C=C(C=O)C(O)(C(=O)O)C2(C)CCCC(C)(C)C12` (stereo not drawn), the Potency entry in the test with C33A, in the test with CAOV3, in the test on CASKI, with Es-2, in the test with HeLa and in the test with Hek293T was “inactive” throughout. Also, the Potency entry in the test with JEG-3, in the test with OV90, in the test with PA-1, in the test on SKOV3, in the test with Tov-21-G and in the test on Tov112D was “inactive” in each case.
For `O=C(/C=C/c1ccc(O)cc1)N[C@@H](Cc1ccc(O)cc1)C(=O)O`, the Potency entry with C33A, in the test with CAOV3, with CASKI, in the test on Es-2, in the test with HeLa and in the test with Hek293T was “inactive” each time. The Potency entry in the test with JEG-3, in the test with OV90, in the test on PA-1, in the test with SKOV3, with Tov-21-G and in the test on Tov112D was “inactive” throughout.
`C/C=C(\C)C(=O)O[C@@H]1CC2[C@@H](CC=C3C[C@@H](O[C@H]4C[C@H](OC)[C@H](O[C@H]5C[C@H](OC)[C@H](O[C@@H]6O[C@H](C)[C@@H](O[C@H]7C[C@H](OC)[C@H](O[C@@H]8O[C@H](CO)[C@@H](O)[C@H](O)[C@H]8O)[C@@H](C)O7)[C@H](OC)[C@H]6O)[C@@H](C)O5)[C@@H](C)O4)CC[C@@]32C)[C@@]2(O)CC[C@H](C(C)=O)[C@@]12C` (stereo partly drawn): the activity change, negative = cytotoxicity in the test with C33A is 1.36% [at 6.55 µM]; in the test on CAOV3, 9.95% [at 6.55 µM]; in the test on CASKI, 2.06% [at 6.55 µM]; in the test with Es-2, -1.14% [at 6.55 µM]; in the test with HeLa it was -0.318% [at 6.55 µM]; in the test on Hek293T it was -2.04% [at 6.55 µM]. The activity change, negative = cytotoxicity with JEG-3 is -4.6% [at 6.55 µM]; in the test on OV90 it was -1.27% [at 6.55 µM]; in the test on PA-1, -4.92% [at 6.55 µM]; with SKOV3 it was -3.56% [at 6.55 µM]; in the test with Tov-21-G, -5.17% [at 6.55 µM]; in the test on Tov112D, 5.73% [at 6.55 µM].
`CC(C)=CCC/C(C)=C/CO[C@@H]1O[C@H](CO)[C@@H](OC(=O)/C=C/c2ccc(O)cc2)[C@H](O[C@@H]2O[C@@H](C)[C@H](O)[C@@H](O)[C@H]2O)[C@H]1O`: the Potency entry with C33A, in the test with CAOV3, in the test with CASKI, in the test on Es-2, in the test on HeLa and in the test on Hek293T was “inactive” in each case. In addition, the Potency result in the test on JEG-3, in the test on OV90, in the test on PA-1, with SKOV3, in the test on Tov-21-G and in the test on Tov112D was “inactive” in each case.
With `CC1OC(OC2CCC3(C)C(CCC4(C)C3CC=C3C5CC(C)(C)CCC5(C(=O)OC5OC(CO)C(O)C(O)C5O)CCC34C(=O)O)C2(C)C)C(O)C(O)C1O` (stereo not drawn), the Potency entry in the test with C33A, with CAOV3, with CASKI, in the test with Es-2, with HeLa and with Hek293T was “inactive” throughout. Further, the Potency entry in the test on JEG-3, in the test on OV90, in the test on PA-1, in the test with SKOV3, in the test with Tov-21-G and in the test on Tov112D was “inactive” each time.
Take `C[C@H](CCC(=O)O)[C@H]1CC[C@H]2[C@@H]3C[C@H](O)[C@@H]4C[C@H](O)CC[C@]4(C)[C@H]3CC[C@]12C`: the Potency entry in the test on C33A, in the test on CAOV3, in the test on CASKI, in the test with Es-2, in the test on HeLa and with Hek293T was “inactive” throughout. Also, the Potency result in the test on JEG-3, in the test with OV90, in the test on PA-1, in the test on SKOV3, with Tov-21-G and with Tov112D was “inactive” throughout.
Take `CC1=C(CCC(C)O[C@@H]2O[C@H](CO)[C@@H](O)[C@H](O)[C@H]2O)C(C)(C)CCC1=O` (stereo partly drawn): the Potency result in the test with C33A, in the test with CAOV3, with CASKI, in the test with Es-2, in the test with HeLa and in the test with Hek293T was “inactive” each time. The Potency result in the test on JEG-3, in the test with OV90, in the test with PA-1, in the test on SKOV3, in the test with Tov-21-G and with Tov112D was “inactive” in each case.
Take `Nc1ncnc2c1nc(N)n2[C@@H]1O[C@H](CO)[C@@H](O)[C@H]1O`: the Potency in the test with C33A is 3.55 µM (active); in the test on CAOV3, 1.26 µM (active); with CASKI, 3.16 µM (active); with Es-2, 3.16 µM (active); in the test on HeLa, 5.01 µM (active); in the test with Hek293T, 7.94 µM (active). The Potency in the test with JEG-3 was 15.8 µM (active); in the test with OV90, 3.55 µM (active); in the test on PA-1, 4.47 µM (active); in the test with SKOV3, 3.16 µM (active); with Tov-21-G, 3.16 µM (active); in the test on Tov112D, 3.55 µM (active).
As for `CC(=O)OC1CC2(C)C3=CCC4(C)C5C(O)C(O)C(C(C)C)C5(C)CCC4(C)C3CCC2C(C)(C)C1OC1OC(CO)C(O)C(O)C1O` (stereo not drawn), the Potency entry with C33A, with CAOV3, in the test on CASKI, in the test on Es-2, with HeLa and in the test on Hek293T was “inactive” each time. The Potency result in the test on JEG-3, in the test on OV90, in the test with PA-1, with SKOV3, in the test with Tov-21-G and with Tov112D was “inactive” throughout.
For `C=C(C(=O)O)C1CC(O)C2(C)CCCC(=C)C2C1` (stereo not drawn), the Potency entry in the test on C33A, with CAOV3, in the test with CASKI, with Es-2, with HeLa and in the test with Hek293T was “inactive” in each case. Further, the Potency result with JEG-3, in the test with OV90, in the test with PA-1, with SKOV3, with Tov-21-G and with Tov112D was “inactive” in each case.
Take `Cn1nc(C(C)(C)C)cc1C(=O)NC(Cc1cccc(Cl)c1)C(=O)NCC#N` (stereo not drawn): the Potency result in the test on C33A, in the test on CAOV3, in the test on CASKI, in the test on Es-2, with HeLa and with Hek293T was “inactive” each time. Besides, the Potency result in the test on JEG-3, in the test with OV90, with PA-1, in the test on SKOV3, in the test on Tov-21-G and in the test with Tov112D was “inactive” each time.
On to `C[C@@H]1O[C@@H](O[C@H]2[C@H](O[C@H]3CC[C@@]4(C)C(CC[C@]5(C)C4C=C[C@]46OC[C@@]7(CCC(C)(C)C[C@H]74)[C@@H](O)C[C@]65C)[C@]3(C)CO)O[C@H](CO)[C@@H](O)[C@@H]2O[C@@H]2O[C@H](CO)[C@@H](O[C@@H]3O[C@@H](C)[C@H](O)[C@@H](O)[C@H]3O)[C@H](O)[C@H]2O)[C@H](O)[C@H](O)[C@H]1O` (stereo partly drawn), for which the activity change, negative = cytotoxicity with C33A is -24.9% [at 11.6 µM]; in the test with CAOV3, -6.89% [at 11.6 µM]; in the test with CASKI, -6.58% [at 11.6 µM]; with Es-2, -4.56% [at 11.6 µM]; in the test with HeLa, -11.4% [at 11.6 µM]; in the test on Hek293T it was -7.26% [at 11.6 µM]. The activity change, negative = cytotoxicity with JEG-3 is -0.552% [at 11.6 µM]; in the test with OV90, -28.6% [at 11.6 µM]; in the test on PA-1, -23.2% [at 11.6 µM]; in the test with SKOV3, -29.1% [at 11.6 µM]; in the test on Tov-21-G, -25.6% [at 11.6 µM]; in the test with Tov112D, -4.43% [at 11.6 µM].
`C/C=C(\C)C(=O)OCC1OC(OC2OC(COC(=O)/C(C)=C/C)C(OC3OC(CO)C(OC(=O)/C(C)=C/C)C(OC(=O)/C(C)=C/C)C3O)C(O)C2O)C(O)C(O)C1OC1OC(CO)C(OC(=O)/C(C)=C/C)C(OC(=O)/C(C)=C/C)C1O` (stereo not drawn): the activity change, negative = cytotoxicity in the test with C33A was -2.64% [at 11.6 µM]; in the test on CAOV3, -7.6% [at 11.6 µM]; with CASKI, 2.92% [at 11.6 µM]; with Es-2, 9.5% [at 11.6 µM]; in the test with HeLa, 29.5% [at 11.6 µM]; in the test with Hek293T, -1.84% [at 11.6 µM]. In addition, the activity change, negative = cytotoxicity in the test on JEG-3 is -2.52% [at 11.6 µM]; with OV90 it was -3.76% [at 11.6 µM]; in the test with PA-1 it was 0.651% [at 11.6 µM]; in the test with SKOV3 it was -11.6% [at 11.6 µM]; with Tov-21-G, 9.19% [at 11.6 µM]; in the test with Tov112D, -1.35% [at 11.6 µM].

These data come from PubChem BioAssay (NCATS).
